For 16 compounds, Potency and max activation results are on record in PubChem BioAssay (Tox21).

A number with no mark means an inactive call. Results filed as inconclusive are left out. The source made the active and inactive calls. Unless noted, calls come from the whole dose curve; as a rule, active = well fitted curve in the direction sought with a large enough effect in the repeat runs; inconclusive = weak or mixed curves; inactive = no such curve, though single readings can be large; an effect the other way counts as inactive or inconclusive.

Assay [1] can be described thus: Caspase-3/7 induction in HepG2 cells by small molecules, qHTS assay (AID 1346978). Note: nearly all actives have a fitted effect of over 15% in size. Note: potency is the fitted concentration of half-maximal effect. Put shortly:
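Wild-type HepG2 cells, 2,000/well, settled 5 hr at 37 C and 5% CO2, then compound-treated for 17 hr; caspase-3/7 activity read by luminescent Caspase-Glo 3/7 after 30 min at room temperature.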

Assay [2] is described as follows: Caspase-3/7 induction in CHO-K1 cells by small molecules, qHTS cell viability counter screen (AID 1346979). Note: nearly all actives have a fitted effect of over 35% in size. Note: potency is the fitted concentration of half-maximal effect. Put shortly: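 CellTiter-Fluor viability check, qHTS format: wild-type CHO-K1, 16hr compound treatment, 1hr reagent incubation, fluorescence read.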
A short description of assay [3]: Caspase-3/7 induction in CHO-K1 cells by small molecules, qHTS assay (AID 1346980). Note: nearly all actives have a fitted effect of over 15% in size. Note: potency is the fitted concentration of half-maximal effect. Put shortly:
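Wild-type CHO-K1 cells exposed to compounds for 17hr at 37 C, 5% CO2. Caspase-3/7 activity then measured by Caspase-Glo 3/7 luminescence after 30min at room temperature.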

Assay [4] in a line: Caspase-3/7 induction in HepG2 cells by small molecules, qHTS cell viability counter screen (AID 1346981). Note: nearly all actives have a fitted effect of over 30% in size. Note: potency is the fitted concentration of half-maximal effect. In short, it runs like this:
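The parent HepG2 line is plated at 2,000 cells per well and rested 5 hr before compound pinning from DMSO stocks. Following a 16-hr treatment at 37 C, a fluorogenic live-cell substrate (CellTiter-Fluor) reports viability after 1 hr.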

Assay [5] deals with Acetylcholinesterase (Homo sapiens) (UniProt P22303). Nature of the assay: Acetylcholinesterase (AChE) small molecule antagonists: colormetric cell-based qHTS assay (AID 1347395; calls by dose curve; note: nearly all actives have a fitted effect of over 30% in size; note: potency is the fitted concentration of half-maximal effect). Put shortly:
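AChE inhibition read colorimetrically via DTNB–thiocholine in SH-SY5Y cells. Compound 30 min, substrate 90 min, both 37 C.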

Assay [6] has the same target. In words: Acetylcholinesterase (AChE) small molecule antagonists: enzyme-based qHTS assay (AID 1347397; calls by dose curve; note: nearly all actives have a fitted effect of over 55% in size). The following applies: Potency: AChE enzyme activity inhibition. In short, it runs like this: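 In this quantitative HTS, compounds from the Tox21 10K collection were preincubated 30 min at ambient temperature with recombinant human AChE dispensed at 50 mU/mL. Hydrolysis of acetylthiocholine was then followed for 10 min by DTNB colour development.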

The target is the same in assay [7]. Nature of the assay: Acetylcholinesterase (AChE) small molecule antagonists: fluorescence cell-based qHTS assay (AID 1347398; calls by dose curve; note: nearly all actives have a fitted effect of over 50% in size; note: potency is the fitted concentration of half-maximal effect). To be noted: Potency: AChE activity. In short, it runs like this:
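Cells (SH-SY5Y) attached overnight, were dosed with compound or DMSO vehicle for 30 min at 37 C, and then incubated 40 min at room temperature with acetylthiocholine and Thiolite Green; green fluorescence indexed AChE activity.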

For assay [8] the target is unchanged. Nature of the assay: Acetylcholinesterase (AChE) small molecule antagonists: enzyme-based qHTS assay with human liver microsomes (AID 1347399; calls by dose curve; note: nearly all actives have a fitted effect of over 60% in size; note: potency is the fitted concentration of half-maximal effect). To be noted: Potency: qHTS inhibition. In short, it runs like this:
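Recombinant human AChE (50 mU/mL in the enzyme mix) and human liver microsomes (0.25 mg/mL final) were preincubated with compound and NADPH (0.25 mg/mL final) for 30 min at 37 C. Acetylthiocholine/DTNB was then added; thiocholine was read colorimetrically after 10 min at room temperature.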

Assay [9] addresses Cytochrome P450 2D6 (Homo sapiens) (UniProt P10635). Nature of the assay: Cytochrome P450 Family 2 Subfamily D Member 6 (CYP2D6) small molecule antagonists: luciferase reporter qHTS assay (AID 1671196). Note: nearly all actives have a fitted effect of over 50% in size. Note: potency is the fitted concentration of half-maximal effect. Put shortly: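 Quantitative HTS of Tox21 chemicals against CYP2D6 using a luminescent proluciferin substrate. After NADPH addition, 1 h room-temperature reaction; luminescence recorded 20 min post detection reagent.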

In assay [10] the target is Cytochrome P450 2C19 (Homo sapiens) (UniProt P33261). In words: Cytochrome P450 Family 2 Subfamily C Member 19 (CYP2C19) small molecule antagonists: luciferase reporter qHTS assay (AID 1671197). Note: nearly all actives have a fitted effect of over 65% in size. Note: potency is the fitted concentration of half-maximal effect. In short, it runs like this: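 Light output is proportional to CYP2C19 activity: proluciferin substrate is converted to luciferin, then detected by a luciferin detection reagent that also stops the 1 h, 37C NADPH-driven reaction. Ketoconazole serves as positive control.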
Cytochrome P450 2C19 (Homo sapiens), sequence (P33261 whole entry, looked up): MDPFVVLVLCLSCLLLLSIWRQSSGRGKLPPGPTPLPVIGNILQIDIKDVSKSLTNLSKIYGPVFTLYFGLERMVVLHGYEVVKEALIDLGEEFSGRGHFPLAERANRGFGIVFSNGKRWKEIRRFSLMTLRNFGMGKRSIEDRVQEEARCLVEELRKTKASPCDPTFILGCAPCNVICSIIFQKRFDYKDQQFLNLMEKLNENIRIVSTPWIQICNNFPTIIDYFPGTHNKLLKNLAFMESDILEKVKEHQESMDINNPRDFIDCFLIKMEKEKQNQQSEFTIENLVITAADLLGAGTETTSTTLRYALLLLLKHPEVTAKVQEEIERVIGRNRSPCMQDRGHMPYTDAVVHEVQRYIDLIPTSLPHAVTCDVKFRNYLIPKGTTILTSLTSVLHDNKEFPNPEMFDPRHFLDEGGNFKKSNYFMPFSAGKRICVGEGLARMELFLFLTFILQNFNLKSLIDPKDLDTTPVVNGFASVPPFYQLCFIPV

Assay [11] addresses Cytochrome P450 2C9 (Homo sapiens) (UniProt P11712). In words: Cytochrome P450 Family 2 Subfamily C Member 9 (CYP2C9) small molecule antagonists: luciferase reporter qHTS assay (AID 1671198). Note: nearly all actives have a fitted effect of over 50% in size. Note: potency is the fitted concentration of half-maximal effect. Put shortly: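 P450-Glo proluciferin substrate with CYP2C9 enzyme; 10 min RT preincubation, then NADPH regeneration 1 h at 37C; luciferin detection reagent 20 min RT, luminescence in relative luminescence units.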

The target in assay [12] is Cytochrome P450 1A2 (Homo sapiens) (UniProt P05177). In words: Cytochrome P450 Family 1 Subfamily A Member 2 (CYP1A2) small molecule antagonists: luciferase reporter qHTS assay (AID 1671199). Note: nearly all actives have a fitted effect of over 50% in size. Note: potency is the fitted concentration of half-maximal effect. Put shortly:
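Quantitative high-throughput format using the P450-Glo CYP1A2 system. Reaction initiated by NADPH regeneration solution, 1 h at room temperature, then stopped with detection reagent; luminescence measured 20 min later.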

Assay [13] addresses Voltage-gated inwardly rectifying potassium channel KCNH2 (Homo sapiens) (UniProt Q12809). Nature of the assay: Human Ether-a-go-go-Related Gene (hERG) channel small molecule antagonists: fluorescence cell-based qHTS assay (AID 1671200). Note: nearly all actives have a fitted effect of over 50% in size. Note: potency is the fitted concentration of half-maximal effect. Put shortly:
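Kinetic two-minute fluorescence traces, sampled at 1 s, were collected following thallium stimulus of U2OS cells (1000 per well) that had been cultured overnight at 37 C and loaded with FluxOR II.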

Assay [14] concerns the target Cytochrome P450 3A4 (Homo sapiens) (UniProt P08684). Nature of the assay: Cytochrome P450 Family 3 Subfamily A Member 4 (CYP3A4) small molecule antagonists: luciferase reporter qHTS assay (AID 1671201). Note: nearly all actives have a fitted effect of over 50% in size. Note: potency is the fitted concentration of half-maximal effect. Put shortly:
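Proluciferin-to-luciferin conversion by CYP3A4, NADPH-regenerated, 1 h RT; luminescence read as RLU. Ketoconazole as control.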

In assay [15] the target is Nuclear receptor subfamily 1 group I member 2 (Homo sapiens) (UniProt O75469). In words: Human pregnane X receptor (PXR) small molecule agonists, qHTS assay (AID 1346982). Note: nearly all actives have a fitted effect of over 35% in size. Note: potency is the fitted concentration of half-maximal effect. In short, it runs like this: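 After plating in 5% charcoal-stripped FBS and a 5 hr rest, PXR-Luc HepG2 cells received compounds in DMSO. Following 24 hr at 37 C, ONE-Glo was added and light output read.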
Nuclear receptor subfamily 1 group I member 2 (Homo sapiens), sequence (O75469 whole entry, looked up): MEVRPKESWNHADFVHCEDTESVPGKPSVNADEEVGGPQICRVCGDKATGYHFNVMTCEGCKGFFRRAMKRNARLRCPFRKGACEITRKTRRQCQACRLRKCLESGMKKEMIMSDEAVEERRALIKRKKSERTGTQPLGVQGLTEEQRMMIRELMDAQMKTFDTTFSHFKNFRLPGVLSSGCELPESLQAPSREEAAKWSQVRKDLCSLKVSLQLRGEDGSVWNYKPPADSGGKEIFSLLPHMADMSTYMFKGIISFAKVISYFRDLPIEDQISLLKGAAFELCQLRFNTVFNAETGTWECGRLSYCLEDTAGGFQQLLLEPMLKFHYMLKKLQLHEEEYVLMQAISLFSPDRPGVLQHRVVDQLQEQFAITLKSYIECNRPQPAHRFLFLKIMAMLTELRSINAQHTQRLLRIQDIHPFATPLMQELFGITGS

The target of assay [16] is Nuclear receptor subfamily 1 group I member 2 (Rattus norvegicus) (UniProt Q9R1A7). Nature of the assay: Rat pregnane X receptor (rPXR) activation by small molecules, qHTS assay (AID 1346983). Note: nearly all actives have a fitted effect of over 20% in size. The following applies: rPXR luciferase reporter cells, One-Glo luminescence, 24 h; max activation: hits give high values. Put shortly: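 Cell-based rPXR activation assay: rPXR cells, 2,000 per well, rested 5hr at 37 C, then exposed to compounds in DMSO for 24 hr at 37 C. Luciferase activity read by One-Glo luminescence after 30 min at room temperature.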
% is set by controls: 0 for no effect and ±100 for the full control effect.

Cytochrome P450 2D6 (Homo sapiens), sequence (P10635 whole entry, looked up): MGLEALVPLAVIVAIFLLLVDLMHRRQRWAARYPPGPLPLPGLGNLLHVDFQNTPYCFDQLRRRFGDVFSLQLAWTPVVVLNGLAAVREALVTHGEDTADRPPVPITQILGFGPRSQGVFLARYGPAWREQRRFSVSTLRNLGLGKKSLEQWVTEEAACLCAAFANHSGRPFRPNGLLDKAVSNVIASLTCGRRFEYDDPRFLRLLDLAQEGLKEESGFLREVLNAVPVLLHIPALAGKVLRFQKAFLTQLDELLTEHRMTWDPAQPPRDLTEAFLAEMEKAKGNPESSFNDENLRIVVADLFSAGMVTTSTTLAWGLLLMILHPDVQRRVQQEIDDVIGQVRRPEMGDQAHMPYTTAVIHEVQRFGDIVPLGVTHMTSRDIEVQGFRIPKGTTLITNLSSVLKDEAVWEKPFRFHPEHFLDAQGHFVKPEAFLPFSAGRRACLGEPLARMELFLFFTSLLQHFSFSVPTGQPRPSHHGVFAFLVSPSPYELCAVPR
Cytochrome P450 3A4 (Homo sapiens), sequence (P08684 whole entry, looked up): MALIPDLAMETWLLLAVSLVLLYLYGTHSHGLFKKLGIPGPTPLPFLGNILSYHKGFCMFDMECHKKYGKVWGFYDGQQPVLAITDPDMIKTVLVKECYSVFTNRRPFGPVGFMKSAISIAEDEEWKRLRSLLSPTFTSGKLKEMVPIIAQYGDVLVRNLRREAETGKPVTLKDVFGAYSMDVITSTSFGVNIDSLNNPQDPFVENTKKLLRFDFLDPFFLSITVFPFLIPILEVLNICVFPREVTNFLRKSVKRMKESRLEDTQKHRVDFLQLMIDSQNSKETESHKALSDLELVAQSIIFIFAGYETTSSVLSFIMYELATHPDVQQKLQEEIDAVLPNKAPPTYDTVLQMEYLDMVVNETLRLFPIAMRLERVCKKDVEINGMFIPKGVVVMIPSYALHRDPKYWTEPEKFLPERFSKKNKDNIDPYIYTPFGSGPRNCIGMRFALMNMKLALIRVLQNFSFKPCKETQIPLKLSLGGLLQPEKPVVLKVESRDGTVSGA
Cytochrome P450 1A2 (Homo sapiens), sequence (P05177 whole entry, looked up): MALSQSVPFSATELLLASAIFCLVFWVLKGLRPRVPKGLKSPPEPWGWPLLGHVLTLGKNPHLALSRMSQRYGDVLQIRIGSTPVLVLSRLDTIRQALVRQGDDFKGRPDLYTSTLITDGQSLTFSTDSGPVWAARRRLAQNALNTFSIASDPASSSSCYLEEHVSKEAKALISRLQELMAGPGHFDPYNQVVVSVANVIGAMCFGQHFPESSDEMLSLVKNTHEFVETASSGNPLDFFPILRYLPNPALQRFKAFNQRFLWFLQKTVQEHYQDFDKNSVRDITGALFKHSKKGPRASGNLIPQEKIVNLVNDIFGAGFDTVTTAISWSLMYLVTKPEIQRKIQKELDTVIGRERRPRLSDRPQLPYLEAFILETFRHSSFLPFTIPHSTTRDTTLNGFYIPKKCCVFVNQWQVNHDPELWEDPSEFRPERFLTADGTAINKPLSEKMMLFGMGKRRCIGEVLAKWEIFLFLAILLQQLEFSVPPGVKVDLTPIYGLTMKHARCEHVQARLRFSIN
Cytochrome P450 2C9 (Homo sapiens), sequence (P11712 whole entry, looked up): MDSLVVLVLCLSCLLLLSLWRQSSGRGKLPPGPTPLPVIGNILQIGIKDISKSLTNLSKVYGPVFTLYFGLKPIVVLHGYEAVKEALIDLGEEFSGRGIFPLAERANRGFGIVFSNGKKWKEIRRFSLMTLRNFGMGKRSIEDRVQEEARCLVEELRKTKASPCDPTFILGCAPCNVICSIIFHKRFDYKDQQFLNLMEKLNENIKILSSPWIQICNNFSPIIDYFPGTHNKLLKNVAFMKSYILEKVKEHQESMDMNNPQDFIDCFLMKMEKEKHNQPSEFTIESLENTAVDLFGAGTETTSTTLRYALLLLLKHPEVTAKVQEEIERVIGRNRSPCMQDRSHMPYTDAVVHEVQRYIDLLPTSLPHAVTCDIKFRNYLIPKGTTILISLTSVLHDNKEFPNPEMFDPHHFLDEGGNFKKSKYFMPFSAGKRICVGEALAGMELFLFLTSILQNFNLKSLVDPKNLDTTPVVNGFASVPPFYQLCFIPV
Acetylcholinesterase (Homo sapiens), sequence (P22303 whole entry, looked up): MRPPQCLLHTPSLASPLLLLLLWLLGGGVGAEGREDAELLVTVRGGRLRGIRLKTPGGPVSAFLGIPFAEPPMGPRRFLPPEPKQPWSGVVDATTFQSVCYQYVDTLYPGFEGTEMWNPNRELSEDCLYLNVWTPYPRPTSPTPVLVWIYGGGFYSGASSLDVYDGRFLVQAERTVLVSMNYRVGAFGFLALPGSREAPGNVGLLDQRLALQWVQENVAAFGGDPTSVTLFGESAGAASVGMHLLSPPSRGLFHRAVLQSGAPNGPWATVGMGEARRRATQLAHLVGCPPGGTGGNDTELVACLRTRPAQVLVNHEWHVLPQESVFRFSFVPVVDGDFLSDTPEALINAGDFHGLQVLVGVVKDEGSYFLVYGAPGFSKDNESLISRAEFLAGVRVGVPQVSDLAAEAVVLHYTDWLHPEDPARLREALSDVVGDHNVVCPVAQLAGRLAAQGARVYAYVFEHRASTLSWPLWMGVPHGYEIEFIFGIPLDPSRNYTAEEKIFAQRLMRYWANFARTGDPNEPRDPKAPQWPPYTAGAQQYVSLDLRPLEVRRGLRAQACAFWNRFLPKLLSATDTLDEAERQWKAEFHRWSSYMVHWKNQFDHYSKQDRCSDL
Voltage-gated inwardly rectifying potassium channel KCNH2 (Homo sapiens), sequence (Q12809 whole entry, looked up): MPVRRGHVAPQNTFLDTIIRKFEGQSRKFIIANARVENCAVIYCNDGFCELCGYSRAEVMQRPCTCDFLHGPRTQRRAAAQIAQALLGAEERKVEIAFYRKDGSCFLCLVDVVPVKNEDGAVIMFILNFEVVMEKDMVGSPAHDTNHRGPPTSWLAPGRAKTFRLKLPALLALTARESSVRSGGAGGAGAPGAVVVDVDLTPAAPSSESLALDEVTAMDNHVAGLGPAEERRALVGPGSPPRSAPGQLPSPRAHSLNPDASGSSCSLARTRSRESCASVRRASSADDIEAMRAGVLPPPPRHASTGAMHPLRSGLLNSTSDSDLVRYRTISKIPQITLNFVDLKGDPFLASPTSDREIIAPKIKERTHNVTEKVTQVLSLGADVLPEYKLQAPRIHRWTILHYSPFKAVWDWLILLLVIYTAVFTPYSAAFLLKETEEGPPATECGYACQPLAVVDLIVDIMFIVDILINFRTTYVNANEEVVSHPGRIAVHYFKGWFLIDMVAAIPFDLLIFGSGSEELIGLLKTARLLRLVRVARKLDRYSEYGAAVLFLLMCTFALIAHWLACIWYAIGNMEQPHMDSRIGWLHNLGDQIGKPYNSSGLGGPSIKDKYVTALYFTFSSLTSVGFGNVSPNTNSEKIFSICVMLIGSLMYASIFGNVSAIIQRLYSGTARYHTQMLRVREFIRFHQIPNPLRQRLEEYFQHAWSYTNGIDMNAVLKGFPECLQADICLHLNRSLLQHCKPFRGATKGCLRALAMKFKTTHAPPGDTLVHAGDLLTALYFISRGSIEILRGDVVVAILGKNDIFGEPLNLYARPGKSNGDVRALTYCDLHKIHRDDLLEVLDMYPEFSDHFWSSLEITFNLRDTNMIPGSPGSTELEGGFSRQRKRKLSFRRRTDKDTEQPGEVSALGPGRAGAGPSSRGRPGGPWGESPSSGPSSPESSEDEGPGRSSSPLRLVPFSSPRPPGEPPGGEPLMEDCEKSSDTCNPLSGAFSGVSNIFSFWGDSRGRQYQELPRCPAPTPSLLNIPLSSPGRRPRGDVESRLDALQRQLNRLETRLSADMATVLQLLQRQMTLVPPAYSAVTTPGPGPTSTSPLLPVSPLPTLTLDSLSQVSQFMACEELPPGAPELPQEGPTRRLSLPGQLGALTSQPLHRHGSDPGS

Take `CCC1(CC)C(=O)N=C(O)NC1=O`: the Potency entry in assay [1], in [2], in assay [3], in assay [4], in assay [5] and in [6] was “inactive” in each case. Further, the Potency result in assay [7], in assay [8], in assay [9], in [10], in assay [11] and in assay [12] was “inactive” each time. The Potency result in assay [13] and in assay [14] was “inactive” throughout.

Take `C#CCO`: the Potency entry in assay [1], in assay [2], in assay [3], in assay [4], in assay [15] and in assay [5] was “inactive” throughout. The Potency result in assay [7], in assay [8], in assay [10], in assay [11], in assay [13] and in assay [14] was “inactive” in each case.

With `COC(=O)c1ccccc1S(=O)(=O)NC(=O)Nc1nc(C)nc(OC)n1`, the Potency entry in [1], in assay [2], in assay [3], in assay [4], in [15] and in assay [5] was “inactive” in each case. The Potency entry in assay [7], in [8], in assay [13] and in [14] was “inactive” in each case. For the same compound, in assay [10], the Potency was 35.3 µM (active).

On to `CC(C)N(C(=O)SC/C(Cl)=C/Cl)C(C)C`, for which the Potency entry in assay [1], in assay [2], in assay [3], in [4], in assay [5] and in [6] was “inactive” throughout. Further, the Potency entry in assay [7] and in assay [8] was “inactive” in each case. For the same compound, the Potency in assay [10] was 3.19 µM (active); in assay [11] it was 31.9 µM (active).

On to `CC(C)=CCN1CC[C@@]2(C)c3cc(O)ccc3C[C@@H]1[C@@H]2C`, for which the Potency entry in assay [1], in [2], in assay [3], in assay [4], in assay [15] and in assay [8] was “inactive” each time. For the same compound, the Potency entry in assay [11], in [12] and in assay [14] was “inactive” throughout. For the same compound, the Potency in assay [5] was 31.2 µM (active); in assay [7] it was 44.1 µM (active); in assay [10], 78.5 µM (active).

With `CCCCC(CC)COC(=O)c1ccccc1C(=O)OCC(CC)CCCC` (stereo unspecified), the Potency result in assay [1], in [2], in [3], in [4], in [5] and in [7] was “inactive” throughout. The Potency entry in assay [8] and in assay [13] was “inactive” in each case. In addition, the Potency is 6.86 µM (active) in assay [15], 14.2 µM (active) in assay [10], 9.47 µM (active) in [11] and 33.6 µM (active) in [12].

For the compound `CC[C@H](C)[C@H]1O[C@]2(C=C[C@@H]1C)C[C@@H]1C[C@@H](C/C=C(\C)[C@@H](O[C@H]3C[C@H](OC)[C@@H](O[C@H]4C[C@H](OC)[C@@H](NC)[C@H](C)O4)[C@H](C)O3)[C@@H](C)/C=C/C=C3\CO[C@@H]4[C@H](O)C(C)=C[C@@H](C(=O)O1)[C@]34O)O2`, the Potency in [1] was 17.2 µM (active); in assay [2], 6.11 µM (active); in [3] it was 6.11 µM (active); in assay [4], 15.4 µM (active); in assay [10] it was 35.6 µM (active); in assay [11], 35.6 µM (active). Also, the Potency in [14] is 1.59 µM (active). Moreover, the Potency result in assay [5], in [6], in [7], in [8] and in assay [13] was “inactive” in each case.

In the case of `O=C(O)[C@H](O)[C@@H](O)C(=O)O`, the Potency entry in assay [1], in assay [2], in [3], in [4], in assay [5] and in assay [7] was “inactive” throughout. For the same compound, the Potency entry in assay [13] is “inactive”.

For the compound `CN`, the Potency entry in assay [1], in assay [2], in assay [3], in assay [4] and in [13] was “inactive” in each case.

On to `CC1(C)[C@H](/C=C2\CCSC2=O)[C@@H]1C(=O)OCc1coc(Cc2ccccc2)c1`, for which the Potency result in assay [1], in [3], in [4], in assay [5], in [7] and in [8] was “inactive” each time. The Potency entry in assay [13] is “inactive”. In addition, the Potency in [2] is 61.1 µM (active); in assay [15], 21.7 µM (active); in [9], 39.9 µM (active); in assay [11], 1.26 µM (active); in assay [12], 22.4 µM (active); in assay [14] it was 3.99 µM (active).

With `CCCCn1cc[n+](C)c1` (tested in a mixture with another compound), the Potency entry in assay [1], in assay [2], in assay [3], in [4] and in assay [13] was “inactive” in each case.

Regarding `CCOP(=O)(OCC)Oc1cc(C)nc(C(C)C)n1`, the Potency result in [1], in assay [2], in [3], in assay [4], in [15] and in assay [11] was “inactive” in each case. For the same compound, the Potency entry in assay [13] and in assay [14] was “inactive” throughout. The Potency in assay [5] was 0.142 µM (active); in assay [7], 0.714 µM (active); in assay [8] it was 25.3 µM (active); in [12] it was 35.8 µM (active).

In the case of `CC(C)c1c(CN(C)C(C)Cc2ccccc2)n(C)n(-c2ccccc2)c1=O` (stereo unspecified), the Potency result in assay [1], in [2], in [3], in assay [4], in assay [6] and in assay [7] was “inactive” throughout. In addition, the Potency entry in assay [8] and in assay [13] was “inactive” each time. In addition, in assay [16], the max activation was 8.57%. In addition, the results for the Potency in assay [10], in assay [11] and in assay [14] were 6.92 µM (active), 4.36 µM (active) and 1.74 µM (active), respectively.

On to `COc1ccc2c3c1O[C@H]1[C@H](O)CC[C@H]4[C@@H](C2)N(C)CC[C@@]341`, for which the Potency entry in [1], in assay [2], in [3], in [4], in assay [5] and in assay [6] was “inactive” each time. Besides, the Potency result in assay [7], in [8], in [10], in assay [12] and in assay [13] was “inactive” in each case.

On to `O=C(CCCCl)c1ccc(F)cc1`, for which the Potency entry in [1], in assay [2], in assay [3], in assay [4], in assay [15] and in assay [5] was “inactive” throughout. The Potency entry in assay [7], in assay [8], in assay [9], in [11], in assay [13] and in assay [14] was “inactive” in each case.

For `COc1ccc2[nH]cc(CCN(C(C)C)C(C)C)c2c1`, the Potency result in assay [1], in assay [2], in [3], in [4], in assay [15] and in assay [10] was “inactive” each time. Moreover, the Potency result in assay [11] and in [14] was “inactive” throughout. Further, the Potency in [9] was 4.09 µM (active); in [12], 40.9 µM (active); in assay [13], 28.2 µM (active).
